We go through 14 compounds from PubChem BioAssay (NCATS).

A short description of experiment [1]: Viability qHTS for spleen associated tyrosine kinase inhibitor (SYKi) naive MV4-11 cells (AID 1963823). Also: nearly all actives have a fitted effect of over 40% in size. Summed up: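 Read-out: CellTiter-Glo luminescence. Exposure: 72 hr, 37 C, 5% CO2, 95% humidity. Cells: MV4-11 without SYK inhibitor history, 500/well, qHTS format.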
(qHTS replaces the single test concentration by a dilution series.)

Experiment [2] in a line: Viability qHTS for spleen associated tyrosine kinase inhibitor (SYKi) drug resistant MV4-11 cells (AID 1963824). Also: nearly all actives have a fitted effect of over 35% in size. Summed up:
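SYK-inhibitor-resistant MV4-11 AML cells were seeded at 500 per well onto compound and cultured 72 hours (37 °C, 5% CO2). CellTiter-Glo was then added, and after 10 min at room temperature, luminescence gave viability.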

A short description of experiment [3]: Quantitative highthroughput screen to assess conditional lethalithy of NOMO1 cells grown in RPMI1640 with untreated serum (RPMI+s) (AID 1963876). Also: nearly all actives have a fitted effect of over 35% in size.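 As to Viability: 100% = DMSO wells and 0% = empty wells without cells.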 Summed up: (§1)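 Each medium arm—HPLM with 10% dialyzed FBS, or RPMI1640 with 5 mM glucose and 10% untreated or dialyzed FBS—was screened against an 11-point, 3-fold compound titration for 48 h at 37 °C, with CellTiter-Glo luminescence as endpoint.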

The nature of experiment [4]: Quantitative highthroughput screen to assess conditional lethalithy of NOMO1 cells grown in RPMI1640 with dialyzed fetal bovine serum (RPMI+ds) (AID 1963877). Also: nearly all actives have a fitted effect of over 30% in size.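 As to Viability: series mostly up to about 46 µM; 100% = DMSO control wells and 0% = empty wells.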 Summed up:
as §1

Experiment [5] is described as follows: Quantitative highthroughput screen to assess conditional lethalithy of NOMO1 cells grown in Human Plasma-Like Medium with dialyzed fetal bovine serum (HPLM+ds) (AID 1963878). Also: nearly all actives have a fitted effect of over 35% in size.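 As to Viability: 100% = DMSO wells and 0% = empty wells on each plate.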 In a few lines:
as §1

The nature of experiment [6]: Quantitative highthroughput screen to assess conditional lethalithy of P12 Ichikawa cells grown in RPMI1640 with dialyzed fetal bovine serum (RPMI+ds) (AID 1963880). Also: nearly all actives have a fitted effect of over 35% in size.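 As to Viability: 100% = DMSO wells and 0% = empty wells on each plate.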 The settings on record: Potency: P12-Ichikawa viability. Summed up: as §1
Experiment [7] in a line: Quantitative highthroughput screen to assess conditional lethalithy of P12 Ichikawa cells grown in RPMI1640 with untreated serum (RPMI+s) (AID 1963881). Also: nearly all actives have a fitted effect of over 35% in size.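 As to Viability: series mostly up to about 46 µM; 100% = DMSO wells and 0% = empty wells without cells.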 The settings on record: Potency: viability. In a few lines: as §1
The nature of experiment [8]: Quantitative highthroughput screen to assess conditional lethalithy of SEM cells grown in Human Plasma-Like Medium with dialyzed fetal bovine serum (HPLM+ds) (AID 1963882). Also: nearly all actives have a fitted effect of over 35% in size. As to Viability: series mostly up to about 46 µM. Summed up: as §1
Experiment [9] can be described thus: Quantitative highthroughput screen to assess conditional lethalithy of SEM cells grown in RPMI1640 with unreated serum (RPMI+s) (AID 1963883). Also: nearly all actives have a fitted effect of over 35% in size.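 As to Viability: 100% = DMSO wells and 0% = empty wells without cells.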 Summed up: as §1
A short description of experiment [10]: Quantitative highthroughput screen to assess conditional lethalithy of SEM cells grown in RPMI1640 with dialyzed fetal bovine serum (RPMI+ds) (AID 1963884). Also: nearly all actives have a fitted effect of over 35% in size.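 As to Viability: series mostly up to about 46 µM; 100% = DMSO control wells and 0% = empty wells without cells.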 Summed up:
as §1

Experiment [11] can be described thus: Cellular viability qHTS for adrenocortical cancer (ACC) cell line SW-13 (AID 1963989). Also: nearly all actives have a fitted effect of over 65% in size.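 As to activity (max response): cells grown in serum-free medium with ITS supplement; % is scaled to controls: 0 for no effect and ±100 for the full control effect.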 The settings on record: SW-13 ACC cells viability, CellTiter-Glo, 48 h; activity (max response): stronger effect = lower value. In a few lines:
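IC50 and maximal-response values come from four-parameter logistic fits of titration data. SW-13 cells in serum-free medium received compounds (up to 46 uM final) for 48 h before CellTiter-Glo luminescence.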

Experiment [12] can be described thus: Cellular viability qHTS for adrenocortical cancer (ACC) cell line NCI-H295R (AID 1963990). Also: nearly all actives have a fitted effect of over 60% in size. In a few lines:
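Adrenocortical carcinoma cells, suspended at 300 000 cells/mL in serum-free DMEM plus ITS, rested overnight before pin transfer of compound. After two days' incubation, ATP-dependent luminescence was recorded and curve-fitted.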

Experiment [13] in a line: Quantitative highthroughput screen to assess conditional lethalithy of P12 Ichikawa cells grown in Human Plasma-Like Medium with dialyzed fetal bovine serum (HPLM+ds) (AID 1963879). Also: nearly all actives have a fitted effect of over 35% in size. The conditions noted are these: Potency: viability. In a few lines:
as §1

SMILES strings stand for the structures. Several values for one entry are separate records, joined by “and”; a condition that tells them apart may be missing. Equal values may be shown once. Results filed as inconclusive are left out. The source holds several records for some structures; these can differ, active in one and inactive in another. Activity calls are given as the source filed them. Calls follow the shape of the dose curve; as a rule, active = well fitted curve in the direction sought with a large enough effect; inconclusive = small, poorly fitted or top-dose-only effect, or another doubt; inactive = no such curve, though single readings can be large; an effect the other way counts as inactive or inconclusive.
Potency is read from the fitted curve at half-maximal effect.

In the case of `CC(C)CC(=O)Nc1n[nH]c2c1CN(C(=O)C1CCN(C)CC1)C2(C)C`, the Potency was 206 nM (active) and 417 nM (active) in [1]; 259 nM (active) and 468 nM (active) in experiment [2]; 3.72 µM (active) in [3]; 5.9 µM (active) in experiment [4]; 6.62 µM (active) in [5]; 4.69 µM (active) in experiment [6]. Besides, the Potency in experiment [7] was 4.18 µM (active); in [8] it was 2.64 µM (active); in experiment [9], 1.05 µM (active); in experiment [10], 4.69 µM (active); in experiment [11] it was 3.98 µM (active).
As for `CC(C)(C)c1nc2c3cc[nH]c(=O)c3c3cc(F)ccc3c2[nH]1`, the Potency in [1] was 0.411 µM (active); in [2], 0.651 µM (active); in experiment [3], 5.9 µM (active); in [4] it was 4.69 µM (active); in [5], 2.09 µM (active). Besides, in experiment [11], the activity (max response) is -16.1% (inactive). In addition, in experiment [12], the Potency result is “inactive”.
On to `Cc1cc2c(F)c(Oc3ncnn4cc(OC[C@@H](C)O)c(C)c34)ccc2[nH]1`, for which the values for the Potency in experiment [1], in experiment [2] and in experiment [10] were 5.9 µM (active), 9.34 µM (active) and 9.35 µM (active), respectively. For the same compound, the Potency entry in [3], in experiment [4], in [5] and in experiment [12] was “inactive” throughout.
For the compound `CCOC(=O)c1ccc(C#Cc2ccc3c(c2)C(C)(C)CCS3)nc1`, the Potency in experiment [1] is 5.25 µM (active); in experiment [2] it was 3.76 µM (active). In addition, the Potency entry in [3], in experiment [4], in [5], in [6], in experiment [7] and in experiment [8] was “inactive” throughout. Besides, the Potency entry in experiment [9], in [10] and in experiment [12] was “inactive” throughout. In addition, the activity (max response) in [11] is -8.69% (inactive).
As to `CC(C)[C@H](CO)Nc1nc(Nc2cccc(Cl)c2)c2ncn(C(C)C)c2n1`, the Potency in experiment [1] is 2.59 µM (active); in experiment [2], 3.32 µM (active); in [3], 2.09 µM (active); in experiment [4] it was 2.35 µM (active); in experiment [5], 0.743 µM (active); in experiment [6], 5.9 µM (active). Also, the Potency in experiment [7] was 8.33 µM (active); in [8], 1.32 µM (active); in experiment [9], 0.372 µM (active); in experiment [10], 0.418 µM (active); in experiment [11], 22.4 µM (active); in experiment [12], 20 µM (active).
For the compound `Cc1cc(Nc2ncc(Cl)c(Nc3ccccc3S(=O)(=O)C(C)C)n2)c(OC(C)C)cc1C1CCNCC1`, the Potency in [1] is 2.59 µM (active); in experiment [2], 2.31 µM (active) and 2.35 µM (active); in experiment [3] it was 18.6 µM (active); in experiment [4] it was 18.6 µM (active); in [5], 13.2 µM (active); in experiment [7], 26.3 µM (active). Moreover, the Potency in experiment [8] is 14.8 µM (active); in experiment [10] it was 16.6 µM (active); in experiment [11], 15.8 µM (active); in experiment [12], 2.24 µM (active).
Consider `Cc1nc(Nc2n[nH]c3c2CN(C(=O)N[C@H](CN(C)C)c2ccccc2)C3(C)C)c2sccc2n1`, for which the Potency is 0.0132 µM (active) in [1]; 0.0118 µM (active) in experiment [2]; 1.32 µM (active) in experiment [3]; 3.72 µM (active) in experiment [4]; 1.48 µM (active) in experiment [5]; 1.48 µM (active) in experiment [6]. Also, the Potency in experiment [7] is 1.66 µM (active); in [8] it was 0.743 µM (active); in experiment [9] it was 0.332 µM (active); in [10] it was 1.18 µM (active); in experiment [11] it was 3.16 µM (active); in [12] it was 28.2 µM (active).
In the case of `CCN1CCN(c2ccc(Nc3cc(N(C)C(=O)Nc4c(Cl)c(OC)cc(OC)c4Cl)ncn3)cc2)CC1`, the Potency in experiment [1] is 2.63 µM (active); in experiment [2], 1.86 µM (active); in experiment [3] it was 5.26 µM (active); in experiment [4], 7.43 µM (active); in experiment [5] it was 3.32 µM (active); in experiment [8], 4.18 µM (active). For the same compound, the Potency in experiment [9] was 2.09 µM (active); in [10] it was 2.64 µM (active). Further, the activity (max response) in experiment [11] was -7.03% (inactive). Also, the Potency result in experiment [12] was “inactive”.
As for `O=C(O)CCCCCC(=O)NN=C1CCCC1`, the Potency result in experiment [1], in experiment [2], in experiment [3], in experiment [4], in experiment [5] and in experiment [6] was “inactive” each time. Further, the Potency result in experiment [7], in experiment [9], in experiment [10] and in [12] was “inactive” in each case. In addition, the activity (max response) in experiment [11] is 2.29% (inactive).
Regarding `CNC(=O)[C@H](Cc1ccccc1)NC(=O)[C@H](CC(C)C)[C@H](CSc1cccs1)C(=O)NO`, the Potency in experiment [1] is 5.25 µM (active); in experiment [2] it was 2.95 µM (active); in experiment [6], 11.8 µM (active); in experiment [8], 16.6 µM (active); in [10], 14.8 µM (active). The Potency entry in [3], in experiment [4], in [5] and in [12] was “inactive” throughout. Besides, in [11], the activity (max response) is -14.2% (inactive).
`COC(=O)Nc1cc(Nc2cc(NC3CC3)c3ncc(C#N)n3n2)c(Cl)c(N2CCN(C)CC2)c1`: the Potency was 0.417 µM (active) in experiment [1]; 0.662 µM (active) in experiment [2]; 9.33 µM (active) in experiment [3]; 7.41 µM (active) in [4]; 16.6 µM (active) in [5]; 11.7 µM (active) in experiment [6]. Also, the Potency was 14.8 µM (active) in experiment [7]; 4.17 µM (active) in experiment [8]; 2.63 µM (active) in [9]; 2.34 µM (active) in experiment [10]; 2.82 µM (active) in experiment [11]; 2.24 µM (active) in experiment [12].
`CCCCOc1ccc(CC(=O)NO)cc1`: the Potency result in experiment [1] is “inactive and 14.8 µM (active)”; in experiment [2] it was “inactive and 18.6 µM (active)”. Also, the Potency result in experiment [3], in [4], in [5] and in experiment [12] was “inactive” each time. Further, the activity (max response) in [11] was -10.9% (inactive).
Turning to `COc1ccc2cccc(CCNC(C)=O)c2c1`, the Potency entry in experiment [1], in [2], in experiment [3], in [4], in [5] and in [6] was “inactive” in each case. The Potency result in experiment [7] and in [12] was “inactive” throughout. The activity (max response) in [11] is 13% (inactive).
In the case of `CC(C)=CC[C@@H](O)C1=CC(=O)c2c(O)ccc(O)c2C1=O`, the Potency in experiment [1] is 5.25 µM (active); in experiment [2], 2.63 µM (active); in experiment [3] it was 1.66 µM (active); in [4], 2.09 µM (active); in experiment [13], 9.35 µM (active); in experiment [6] it was 13.2 µM (active). Besides, in experiment [7], the Potency was 10.5 µM (active). In [8], the Potency result was “inactive”.
